This is part of a sample that, as a whole, favours compounds with a hit. Of some 79,000 tested, about 15% had one in any assay. The source made the active and inactive calls. Rule as the data show it: active = growth inhibition above about 70%; inactive = the rest.
How the values were obtained:
[1] = NCI Yeast Anticancer Drug Screen. Data for the mec2-1 strain (AID 157); settings: S. cerevisiae mec2-1 strain, active compounds read high
Summary of the method: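 Test agents were screened against the mec2-1 yeast strain, with defined DNA repair or cell cycle alteration. Growth was scored as inhibition against vehicle-only controls.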

[2] = NCI Yeast Anticancer Drug Screen. Data for the rad14 strain (AID 159);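 also: 0% = growth of vehicle-treated control cultures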; settings: S. cerevisiae rad14 strain growth inhibition, active compounds read high
Summary of the method: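 Here, inhibition of yeast growth was measured after compound exposure, using a strain with a genetic defect in DNA damage repair and vehicle-treated cultures as the reference.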

[3] = NCI Yeast Anticancer Drug Screen. Data for the sgs1 mgt1 strain (AID 161);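 also: 0% = growth of cultures given vehicle only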; settings: S. cerevisiae sgs1 mgt1 strain, active compounds read high
Summary of the method: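 Mutant yeast exposed to compound; growth scored against vehicle-only wells.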

[4] = NCI Yeast Anticancer Drug Screen. Data for the CLN2oe strain (AID 163);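 also: 0% = growth of vehicle-only control cultures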; settings: S. cerevisiae CLN2oe strain, active compounds read high
Summary of the method: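 Here, growth inhibition in a cell-cycle-altered yeast strain after compound exposure was quantified against vehicle control growth.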

[5] = NCI Yeast Anticancer Drug Screen. Data for the cln2 rad14 strain (AID 165);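 also: 0% = growth equal to vehicle treated cultures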; settings: S. cerevisiae cln2 rad14 strain, active compounds read high
Summary of the method: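 Growth of compound-exposed yeast (cln2 rad14 genotype) measured and expressed as inhibition relative to vehicle.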

[6] = NCI Yeast Anticancer Drug Screen. Data for the bub3 strain (AID 167); settings: S. cerevisiae bub3 mutant strain, active compounds read high
Summary of the method: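 Whole-cell yeast assay. The mutant strain was incubated with compounds, and growth inhibition was determined by comparison with vehicle-treated cells.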

[7] = NCI Yeast Anticancer Drug Screen. Data for the wt2 strain (AID 169);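 also: 0% = growth of vehicle-treated yeast cultures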; settings: S. cerevisiae wt2 strain growth inhibition, active compounds read high
Summary of the method: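 Genetically defined yeast strains from a DNA-repair/cell-cycle panel were used. Compound-exposed yeast growth was measured, and the inhibition was calculated relative to vehicle treatment.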

[8] = NCI Yeast Anticancer Drug Screen. Data for the mlh1 strain (AID 171);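 also: 0% = growth of vehicle-treated control cultures of the same strain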; settings: S. cerevisiae mlh1 strain growth inhibition, active compounds read high
Summary of the method: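 Here the genetically defined yeast mutant is grown with each compound, and the extent to which its growth falls below that of vehicle-exposed cells is reported.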

[9] = NCI Yeast Anticancer Drug Screen. Data for the sgs1 strain (AID 173);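 also: 0% = growth of vehicle-only control cultures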; settings: S. cerevisiae sgs1 mutant, active compounds read high
Summary of the method: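 Relative growth inhibition, referenced to vehicle, was determined in a yeast strain with a defined alteration affecting DNA damage repair or cell cycle control after compound exposure.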

[10] = NCI Yeast Anticancer Drug Screen. Data for the mlh1 rad18 strain (AID 175); settings: S. cerevisiae mlh1 rad18 strain growth inhibition, active compounds read high
Summary of the method: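 In this whole-cell yeast screen, a strain with altered DNA damage repair is challenged with compound, and its growth is measured against matched vehicle-treated controls.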

[11] = NCI Yeast Anticancer Drug Screen. Data for the rad18 strain (AID 177); settings: S. cerevisiae rad18 mutant growth inhibition, active compounds read high
Summary of the method: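 Screen uses a yeast strain with a defined lesion in DNA damage repair; compound effect is read as loss of growth compared to untreated vehicle cultures.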

[12] = NCI Yeast Anticancer Drug Screen. Data for the rad52 strain (AID 147);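 also: 0% = growth of vehicle-treated control cultures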; settings: S. cerevisiae rad52 mutant growth inhibition, active compounds read high
Summary of the method: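 Measured: yeast growth inhibition. System: strain with a defined DNA damage repair alteration. Reference: vehicle-treated control cultures.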

[13] = NCI Yeast Anticancer Drug Screen. Data for the wt1 strain (AID 149);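 also: 0% = growth of vehicle-treated wt1 cultures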; settings: S. cerevisiae wt1 strain (SPY 50644) growth inhibition, active compounds read high
Summary of the method: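 Measured: growth of wt1 yeast under compound versus vehicle treatment, reported as inhibition.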

[14] = NCI Yeast Anticancer Drug Screen. Data for the rad50EPP+ strain (AID 151);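 also: 0% = growth of vehicle-treated control cultures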; settings: S. cerevisiae rad50 mutant strain, active compounds read high
Summary of the method: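 One strain with a rad50 alteration (rad50EPP+) was compound-treated, its growth then compared to that of vehicle controls.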

[15] = NCI Yeast Anticancer Drug Screen. Data for the rad50 strain (AID 155);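 also: 0% = growth of vehicle-only cultures of the same strain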; settings: S. cerevisiae rad50 strain growth inhibition, active compounds read high
Summary of the method: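 Growth of the mutant yeast was measured after compound exposure and referenced to vehicle-treated cultures.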

[16] = at 5.0 µM (retest, dose inferred, filed as 0.5)
[17] = at 50.0 µM (retest, dose inferred, filed as 5.0)

Measured: growth inhibition

O=C(NCCCNCCCNC(=O)c1cc(-c2ccccc2)nc2ccccc12)c1cc(-c2ccccc2)nc2ccccc12
active: [2]; at 100.0 µM 82% | [10]; [17] 78% | [10]; at 50.0 µM 89.4%
inactive: [1]; at 100.0 µM 47% | [2]; at 1.2 µM -1% | [2]; at 3.7 µM -1% | [2]; at 11.0 µM 4% | [2]; at 33.0 µM 58% | [3]; [16] 0% | [3]; [17] -8% | [3]; at 50.0 µM 56.2% | [4]; at 1.2 µM -3% | [4]; at 3.7 µM -1% | [4]; at 11.0 µM -4% | [4]; at 33.0 µM 14% | [4]; at 100.0 µM 24% | [5]; [16] 40% | [5]; [17] 42% | [5]; at 50.0 µM 37.8% | [6]; at 1.2 µM -3% | [6]; at 3.7 µM -1% | [6]; [16] 3% | [6]; at 11.0 µM -1% | [6]; at 33.0 µM 11% | [6]; [17] 58% | [6]; at 50.0 µM 64.1% | [6]; at 100.0 µM 44% | [7]; at 1.2 µM -3% | [7]; at 3.7 µM -4% | [7]; at 11.0 µM -4% | [7]; at 33.0 µM 1% | [7]; at 100.0 µM 11% | [8]; at 1.2 µM -4% | [8]; at 3.7 µM -1% | [8]; at 11.0 µM -1% | [8]; at 33.0 µM 16% | [8]; at 100.0 µM 46% | [9]; at 1.2 µM -3% | [9]; at 3.7 µM -2% | [9]; at 11.0 µM -1% | [9]; at 33.0 µM 7% | [9]; at 100.0 µM 11% | [10]; [16] 17% | [11]; at 1.2 µM -4% | [11]; at 3.7 µM -3% | [11]; at 11.0 µM -4% | [11]; at 33.0 µM 13% | [11]; at 100.0 µM 34%

CCN(CC)CCC(=O)c1ccc(Oc2ccc(F)cc2)cc1
inactive: [12]; at 1.2 µM -23% | [12]; at 3.7 µM -26% | [12]; at 11.0 µM -40% | [12]; at 33.0 µM 8% | [13]; at 1.2 µM -11% | [13]; at 3.7 µM 23% | [13]; at 11.0 µM 21% | [13]; at 33.0 µM -5% | [14]; at 1.2 µM -9% | [14]; at 3.7 µM -30% | [14]; at 11.0 µM 9% | [14]; at 33.0 µM 36% | [15]; at 1.2 µM -5% | [15]; at 3.7 µM -21% | [15]; [16] 46% | [15]; at 11.0 µM -17% | [15]; at 33.0 µM 2% | [15]; at 50.0 µM 57% | [1]; at 1.2 µM 17% | [1]; at 3.7 µM 35% | [1]; [16] 41% | [1]; at 11.0 µM 42% | [1]; at 33.0 µM 52% | [1]; at 50.0 µM 44.5% | [2]; at 1.2 µM 5% | [2]; at 3.7 µM 39% | [2]; at 11.0 µM 51% | [3]; [16] 62% | [3]; [17] 66% | [4]; at 1.2 µM 10% | [4]; at 3.7 µM 17% | [4]; at 11.0 µM 35% | [4]; at 33.0 µM 54% | [4]; at 100.0 µM 68% | [5]; [16] 21% | [5]; [17] 3% | [5]; at 50.0 µM 32.9% | [6]; at 1.2 µM 35% | [6]; at 3.7 µM 46% | [6]; [16] 55% | [6]; at 11.0 µM 58% | [6]; [17] 47% | [6]; at 50.0 µM 69.6% | [8]; at 1.2 µM 34% | [8]; at 3.7 µM 37% | [8]; at 11.0 µM 58% | [9]; at 1.2 µM -12% | [9]; at 3.7 µM -2% | [9]; at 11.0 µM 11% | [9]; at 33.0 µM 59% | [10]; [16] 65% | [10]; at 50.0 µM 47.5% | [11]; at 1.2 µM 4% | [11]; at 3.7 µM 26% | [11]; at 11.0 µM 27% | [11]; at 33.0 µM 52%
active: [12]; at 100.0 µM 83% | [13]; at 100.0 µM 80% | [14]; at 100.0 µM 93% | [15]; [17] 82% | [15]; at 100.0 µM 87% | [1]; [17] 87% | [1]; at 100.0 µM 95% | [2]; at 33.0 µM 79% | [2]; at 100.0 µM 81% | [3]; at 50.0 µM 76.5% | [6]; at 33.0 µM 83% | [6]; at 100.0 µM 97% | [8]; at 33.0 µM 73% | [8]; at 100.0 µM 83% | [9]; at 100.0 µM 96% | [10]; [17] 93% | [11]; at 100.0 µM 96%
